Reference: PubChem BioAssay AID686978 (National Center for Advancing Translational Sciences (NCATS), 2013)
In all, about 420,000 compounds went through this assay and about 64,000 (15%) were called active. About 27% were inconclusive and are not listed. Only a sample is shown. Unmarked numbers belong to inactive results. The call rests on the fitted dose curve; in most records, active means well fitted inhibition curve with a large enough effect; inconclusive means small, poorly fitted or top-dose-only effect; inactive means flat fitted curve, though single readings scatter.

test: qHTS for Inhibitors of human tyrosyl-DNA phosphodiesterase 1 (TDP1): qHTS in cells in absence of CPT; conditions: DT40 Tdp1-/- hTDP1 cells, no CPT, ATP luminescence, 48 h; activity change, negative = growth inhibition: at 46.2 µM (top of the series); further: nearly all actives have a fitted effect of over 55% in size
Summary of the method: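 No-CPT arm: Tdp1-/-;hTDP1 DT40 cells (400/well) plus compounds, incubated ≥48 hr at 37 °C. Readout CellTiter-Glo luminescence.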
On the % scale 0 is the no-effect control and ±100 the full control effect; potency means the concentration at half of the fitted maximal effect.

Q: For `O=C(/C=C/[C@H]1O[C@@H](n2cnc3c(NC(=O)c4ccccc4)ncnc32)[C@H](O)[C@@H]1O)NCc1ccccc1`, which “activity change, negative = growth inhibition” value is on record?
A: -11.2%

Q: Which “activity change, negative = growth inhibition” value does the source give for `CC(C)CCNC(=O)CCNS(=O)(=O)c1ccc(Cl)cc1` here?
A: -5.64%

Q: For `Cc1ccc(CNC(=O)CCNS(=O)(=O)c2ccc(Br)s2)cc1`, which “activity change, negative = growth inhibition” value is on record?
A: -15.4%

Q: Which “activity change, negative = growth inhibition” value does the source give for `Cc1ccc(S(=O)(=O)N(C)c2ccc(OCC(=O)OCc3ccc(C#N)cc3)cc2)cc1` here?
A: -1.54%

Q: With `COc1cc(/C=C2\SC(=S)N(Nc3ncc(C(F)(F)F)cc3Cl)C2=O)cc(OC)c1OC` as the compound, how does the “activity change, negative = growth inhibition” value read?
A: -14.7%

Q: Which “activity change, negative = growth inhibition” value does the source give for `Cc1c(CN2CCC(C)CC2)c(=O)n(-c2ccccc2)n1C` here?
A: 0.472%

Q: Which “activity change, negative = growth inhibition” value does the source give for `Cc1ccccc1C1CC(c2cccs2)=NN1S(C)(=O)=O` (centres undefined) here?
A: -7.12%

Q: For `Cc1cc2c(cc1C)NC(c1ccccn1)C1=C(CC(C)(C)CC1=O)N2` (centres undefined), which “activity change, negative = growth inhibition” value is on record?
A: 0.609%

Q: With `COc1cccc(CNc2nc(NCc3ccccc3OC)nc3ccsc23)c1` as the compound, how does the Potency read?
A: 9.2 µM (active)

Q: For `Cc1cc(OCC(=O)NCC(O)c2ccccc2)c2c(C)c(C)c(=O)oc2c1` (centres undefined), which “activity change, negative = growth inhibition” value is on record?
A: -21.4%

Q: For `Cc1ccc(C(=O)O/N=C(\N)c2ccccn2)cc1Cl`, which “activity change, negative = growth inhibition” value is on record?
A: -22.4%

Q: Which “activity change, negative = growth inhibition” value does the source give for `COc1ccc(/C=C2\SC(=S)N(CC(=O)NNC(=O)c3ccncc3)C2=O)cc1` here?
A: -2.19%

Q: Which “activity change, negative = growth inhibition” value does the source give for `C[C@@H]1CN(Cc2ccc3c(c2)CN(Cc2ccc(Oc4ncccn4)cc2)CCO3)C[C@H](C)O1` here?
A: -22.2%

Q: For `COCCN(CCOC)S(=O)(=O)c1ccc(C(=O)Nc2nc3c(s2)CCc2ccccc2-3)cc1`, which Potency is on record?
A: 13 µM (active)

Q: With `CCCCCc1c(-c2ccc(OC)c(OC)c2)ncn1CCc1ccccc1OC` as the compound, how does the Potency read?
A: 2.59 µM (active)

Q: Which “activity change, negative = growth inhibition” value does the source give for `Cc1nc2cnc(Nc3ccccc3)nc2n(C[C@H]2CCCO2)c1=O` here?
A: -7.1%

Q: Which “activity change, negative = growth inhibition” value does the source give for `O=C(CN1C(=O)NC2(CCCC2)C1=O)Nc1cc(C(F)(F)F)ccc1N1CCOCC1` here?
A: -13.1%

Q: For `CC(C)OCCCNc1ncnc2c1[nH]c1ccc(F)cc12`, which Potency is on record?
A: 2.91 µM (active)

Q: Which “activity change, negative = growth inhibition” value does the source give for `COc1cc(/C=N\NC(=O)CNC(=O)c2cccc([N+](=O)[O-])c2)ccc1O` here?
A: -0.0452%

Q: With `Cc1cccc(OCCCC(=O)Nc2ccc(S(=O)(=O)N3CCCC3)cc2)c1` as the compound, how does the Potency read?
A: 18.4 µM (active)

Q: Which “activity change, negative = growth inhibition” value does the source give for `C=CCN1C(=O)C(Cc2cccc(Cl)c2)S/C1=N/N=C/c1ccco1` (centres undefined) here?
A: -27.6%

Q: For `CC(=O)OCc1cc2cc(C)ccc2[nH]c1=O`, which “activity change, negative = growth inhibition” value is on record?
A: -12.6%

Q: With `COc1ccc2c(c1)CCc1c(C(=O)Nc3c(C)n(C)n(-c4ccccc4)c3=O)noc1-2` as the compound, how does the “activity change, negative = growth inhibition” value read?
A: -24.4%

Q: With `Cc1c(NC(=O)C(C)Oc2cccc(Cl)c2)c(=O)n(-c2ccccc2)n1C` (centres undefined) as the compound, how does the “activity change, negative = growth inhibition” value read?
A: -5.95%

Q: With `COc1ccc2oc(=O)c(C(=O)N3CCCc4ccccc43)cc2c1` as the compound, how does the “activity change, negative = growth inhibition” value read?
A: -27.3%

Q: With `CCCCCC(=O)Nc1ccc2oc(-c3ccncc3)nc2c1` as the compound, how does the “activity change, negative = growth inhibition” value read?
A: -14.9%

Q: For `O=C(COC(=O)c1ccccc1SCC(=O)N1CCCC1)Nc1ccccc1OC(F)F`, which “activity change, negative = growth inhibition” value is on record?
A: -28.3%

Q: Which “activity change, negative = growth inhibition” value does the source give for `CCCCNC(=O)N(O)C1N(/N=C/c2ccccc2O)C(=S)SC1(C)C` (centres undefined) here?
A: -22.5%

Q: For `Cc1cccn2c(=O)c3cc(C(=O)NCCN4CCOCC4)c(=N)n(Cc4cccnc4)c3nc12`, which Potency is on record?
A: 8.2 µM (active)

Q: With `CCOc1ccc(OCC(=O)Nc2c3c(nn2C(C)(C)C)CS(=O)(=O)C3)cc1` as the compound, how does the “activity change, negative = growth inhibition” value read?
A: 4.73%

Q: For `CCOC(=O)CSc1nnc(-c2cccc(Br)c2)o1`, which “activity change, negative = growth inhibition” value is on record?
A: -1.45%

Q: Which Potency does the source give for `CC(C)(C)c1ccc(SCCc2ccncc2)cc1` here?
A: 16.4 µM (active)

Q: Which Potency does the source give for `CCCN1C(=O)C(NC(C)=O)c2cc(OC)ccc21` (centres undefined) here?
A: 18.4 µM (active)

Q: With `Cc1cccc(C)c1-n1c(C)cc(/C=C2\C(=O)NN(c3ccccc3)C2=O)c1C` as the compound, how does the Potency read?
A: inactive

Q: With `OCCC1CN(Cc2cccn2-c2nccs2)CCN1CCc1ccccc1` (centres undefined) as the compound, how does the “activity change, negative = growth inhibition” value read?
A: -21.4%

Q: With `COc1ccc(C2COC(=O)C2=N)c(NC(=O)c2ccccc2)c1` (centres undefined) as the compound, how does the “activity change, negative = growth inhibition” value read?
A: -28.1%

Q: For `Cc1cc(C)cc(NC(=O)CSc2ccccc2)c1`, which “activity change, negative = growth inhibition” value is on record?
A: -21.9%

Q: With `CCCCCNC(=O)C(c1ccc(OC)cc1)n1c(=O)c(-c2ccccc2)nc2ccccc21` (centres undefined) as the compound, how does the Potency read?
A: 20.6 µM (active)

Q: With `CC(C)CN1CCC1(C)C(=O)Nc1ccc(OC(F)F)cc1` (centres undefined) as the compound, how does the “activity change, negative = growth inhibition” value read?
A: -27.1%

Q: Which “activity change, negative = growth inhibition” value does the source give for `Cc1ccc(NC(=O)c2cccc(N(C)C)c2)cc1NC(=O)c1ccc(O)cc1` here?
A: -28.1%

Q: For `COc1ccc(C)cc1NC(=O)CNCc1cccs1`, which “activity change, negative = growth inhibition” value is on record?
A: -1.9%

Q: With `COc1ccc(OCC(O)CN(C)C(=O)C(C)Oc2ccccc2)cc1` (centres undefined) as the compound, how does the “activity change, negative = growth inhibition” value read?
A: -27.4%

Q: Which “activity change, negative = growth inhibition” value does the source give for `COc1cc(-n2c(C)nc3cc(C(=O)NCc4ccco4)ccc32)cc(OC)c1OC` here?
A: -11.4%

Q: For `Cn1cccc1-c1nc2ccccc2n1C`, which “activity change, negative = growth inhibition” value is on record?
A: 6.86%

Q: For `CCCCCc1c(Cc2ccccc2)ncn1CCc1ccccc1OC`, which Potency is on record?
A: 2.59 µM (active)

Q: Which “activity change, negative = growth inhibition” value does the source give for `Cn1cnnc1Sc1ccc(CN2CCN(C3CCCC3)C(CCO)C2)o1` (centres undefined) here?
A: 4.43%

Q: For `O=C(OCC(O)C(O)COC(=O)c1ccccc1)c1ccccc1` (centres undefined), which “activity change, negative = growth inhibition” value is on record?
A: -8.97%

Q: With `CC1CCCCC1NC(=O)COC(=O)Cc1ccc(Br)cc1` (centres undefined) as the compound, how does the “activity change, negative = growth inhibition” value read?
A: 2.5%

Q: For `Nc1nc(/C(=C/CC(=O)O)C(=O)N[C@@H]2C(=O)N3C(C(=O)O)=CCS[C@H]23)cs1`, which “activity change, negative = growth inhibition” value is on record?
A: 2.06%

Q: Which “activity change, negative = growth inhibition” value does the source give for `N=c1c2c3c(sc2ncn1N)CCCC3` here?
A: -20.3%

Q: For `COc1cccc(CCNC(=O)COc2cccc3c2OC(C)(C)C3)c1`, which “activity change, negative = growth inhibition” value is on record?
A: -28%

Q: For `COc1cc(/C=C2/C(=O)ON=C2C)ccc1OCc1cccc(F)c1`, which Potency is on record?
A: 16.4 µM (active)

Q: Which Potency does the source give for `c1ccc2c(Nc3ccncc3)nc(-c3ccoc3)nc2c1` here?
A: 20.6 µM (active)

Q: With `CC(NC(=O)c1cccc(S(=O)(=O)N2CCc3ccccc3C2)c1)c1ccco1` (centres undefined) as the compound, how does the “activity change, negative = growth inhibition” value read?
A: -22.5%
